Laboratory results: publication PMC7862700, “An all-to-all approach to the identification of sequence-specific readers for epigenetic DNA modifications on cytosine”

Experiments:
Test in all cases: DAPPL (digital affinity profiling via proximity ligation, sequencing); 10 mM Tris-HCl pH 7.5, 50 mM NaCl, 1 mM DTT, 4% glycerol, room temperature, 30 min; GST-TFs on glutathione beads, 16-mer random dsDNA library, 0.1% formaldehyde crosslink after washing; high values mean tight binding
Conditions in all cases: protein: recombinant; tags: N-terminal GST; dsDNA, one strand shown
FEV = biological target: T1, FEV (Homo sapiens, UniProt Q99581 1-238)
T1 sequence: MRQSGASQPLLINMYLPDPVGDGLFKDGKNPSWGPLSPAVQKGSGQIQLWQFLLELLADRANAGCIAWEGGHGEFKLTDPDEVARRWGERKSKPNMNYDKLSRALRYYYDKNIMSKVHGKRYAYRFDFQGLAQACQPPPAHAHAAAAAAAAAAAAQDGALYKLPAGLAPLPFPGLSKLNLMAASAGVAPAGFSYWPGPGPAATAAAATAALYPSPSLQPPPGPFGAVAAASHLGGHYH
Outline: (§1)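 Beads coated with glutathione captured GST-fused human transcription factors that had been expressed in yeast, and the factors were then given DNA barcodes and pooled with a tag-only sample. The pools were incubated with 200 nmole of a random double-stranded 16-mer DNA library in Tris/NaCl/DTT/glycerol buffer for 30 min at room temperature, washed, crosslinked with 0.1% formaldehyde and proximity-ligated with BsaI/T4 ligase at 37 °C for 1 h. PCR amplification and Illumina NextSeq500 sequencing came last. Binding signal is each hexamer's read frequency for a factor divided by its frequency for the tag-only sample.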

ETV5 = ETV5 (Homo sapiens, UniProt P41161 1-510)
Sequence of ETV5 (P41161 whole entry): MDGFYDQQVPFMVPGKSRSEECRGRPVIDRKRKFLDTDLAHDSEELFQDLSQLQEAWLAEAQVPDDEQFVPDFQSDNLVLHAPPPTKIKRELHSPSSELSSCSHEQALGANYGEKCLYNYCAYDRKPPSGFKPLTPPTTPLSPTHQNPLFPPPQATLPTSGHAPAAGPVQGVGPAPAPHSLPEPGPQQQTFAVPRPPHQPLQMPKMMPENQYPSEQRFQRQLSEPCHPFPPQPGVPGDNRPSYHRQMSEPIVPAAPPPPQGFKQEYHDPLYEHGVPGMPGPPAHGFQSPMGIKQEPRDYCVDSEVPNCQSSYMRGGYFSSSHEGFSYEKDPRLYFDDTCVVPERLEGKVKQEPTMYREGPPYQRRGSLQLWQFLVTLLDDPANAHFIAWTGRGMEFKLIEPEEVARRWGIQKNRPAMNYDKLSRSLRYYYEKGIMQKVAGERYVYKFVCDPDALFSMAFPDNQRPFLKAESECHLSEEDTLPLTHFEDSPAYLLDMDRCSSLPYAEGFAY
Outline: as §1

SPIC = biological target: T2, SPIC (Homo sapiens, UniProt Q8N5J4 1-248)
T2 sequence: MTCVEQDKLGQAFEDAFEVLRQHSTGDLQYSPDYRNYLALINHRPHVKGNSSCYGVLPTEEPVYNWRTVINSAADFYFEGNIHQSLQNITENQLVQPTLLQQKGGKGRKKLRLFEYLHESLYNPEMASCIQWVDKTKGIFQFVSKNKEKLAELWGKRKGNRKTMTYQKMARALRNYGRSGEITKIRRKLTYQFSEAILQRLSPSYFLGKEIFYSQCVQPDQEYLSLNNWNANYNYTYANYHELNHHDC
Outline: as §1

ELF4 = ELF4 (Homo sapiens, UniProt Q99607 1-663)
Sequence of ELF4 (Q99607 whole entry): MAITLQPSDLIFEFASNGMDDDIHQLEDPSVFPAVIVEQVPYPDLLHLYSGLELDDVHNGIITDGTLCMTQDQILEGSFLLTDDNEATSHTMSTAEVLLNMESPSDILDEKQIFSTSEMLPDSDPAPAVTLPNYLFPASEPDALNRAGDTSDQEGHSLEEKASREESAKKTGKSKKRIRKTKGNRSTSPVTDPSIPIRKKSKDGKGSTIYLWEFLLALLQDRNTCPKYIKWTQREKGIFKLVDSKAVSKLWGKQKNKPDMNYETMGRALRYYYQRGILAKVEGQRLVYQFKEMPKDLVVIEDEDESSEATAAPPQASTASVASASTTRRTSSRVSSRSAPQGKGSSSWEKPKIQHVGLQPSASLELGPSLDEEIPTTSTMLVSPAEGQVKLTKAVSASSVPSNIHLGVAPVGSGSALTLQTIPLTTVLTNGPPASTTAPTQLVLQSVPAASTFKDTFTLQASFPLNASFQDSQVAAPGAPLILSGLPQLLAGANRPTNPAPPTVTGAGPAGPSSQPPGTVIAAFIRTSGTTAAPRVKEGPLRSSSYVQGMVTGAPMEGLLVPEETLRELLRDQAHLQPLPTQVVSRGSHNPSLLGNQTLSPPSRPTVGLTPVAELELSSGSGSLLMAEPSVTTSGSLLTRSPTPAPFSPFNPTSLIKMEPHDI
Outline: as §1

ELK4 = biological target: T3, ELK4 (Homo sapiens, UniProt P28324-2 1-405)
T3 sequence: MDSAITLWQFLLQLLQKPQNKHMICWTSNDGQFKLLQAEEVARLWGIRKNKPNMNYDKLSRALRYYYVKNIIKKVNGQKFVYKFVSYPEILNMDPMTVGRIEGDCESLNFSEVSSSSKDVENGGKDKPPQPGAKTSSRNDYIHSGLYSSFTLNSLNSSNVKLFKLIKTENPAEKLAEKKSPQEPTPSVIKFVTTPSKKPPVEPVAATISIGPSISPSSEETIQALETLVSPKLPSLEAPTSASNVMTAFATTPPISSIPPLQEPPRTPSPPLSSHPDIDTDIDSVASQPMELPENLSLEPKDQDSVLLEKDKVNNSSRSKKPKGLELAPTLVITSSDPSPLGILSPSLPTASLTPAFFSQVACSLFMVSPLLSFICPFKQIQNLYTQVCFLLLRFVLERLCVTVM
Outline: as §1

ETV2 = biological target: T4, ETV2 (Homo sapiens, UniProt O00321 1-342)
T4 sequence: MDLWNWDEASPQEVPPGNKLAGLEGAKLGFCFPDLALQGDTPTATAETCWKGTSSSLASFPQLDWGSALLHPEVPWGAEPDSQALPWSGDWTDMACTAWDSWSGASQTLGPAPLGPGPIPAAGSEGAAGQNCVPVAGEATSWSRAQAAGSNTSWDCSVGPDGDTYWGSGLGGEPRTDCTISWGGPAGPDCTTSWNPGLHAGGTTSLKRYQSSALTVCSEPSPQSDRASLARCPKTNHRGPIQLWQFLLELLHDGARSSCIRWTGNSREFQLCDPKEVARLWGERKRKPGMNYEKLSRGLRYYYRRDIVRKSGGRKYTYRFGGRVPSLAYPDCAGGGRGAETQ
Outline: as §1

ELF3 = biological target: T5, ELF3 (Homo sapiens, UniProt P78545 1-371)
T5 sequence: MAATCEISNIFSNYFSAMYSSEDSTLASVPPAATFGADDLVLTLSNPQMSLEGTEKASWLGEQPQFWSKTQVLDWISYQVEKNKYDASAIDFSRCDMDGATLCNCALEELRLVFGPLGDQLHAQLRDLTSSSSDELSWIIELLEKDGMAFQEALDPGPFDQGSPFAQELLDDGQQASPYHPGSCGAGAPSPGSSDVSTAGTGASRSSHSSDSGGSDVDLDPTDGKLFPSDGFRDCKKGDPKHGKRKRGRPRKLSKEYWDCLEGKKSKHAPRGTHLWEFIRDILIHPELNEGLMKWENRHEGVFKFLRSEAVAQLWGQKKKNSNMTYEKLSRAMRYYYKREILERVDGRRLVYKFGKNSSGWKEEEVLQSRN
Outline: as §1

ETV1 = ETV1 (Homo sapiens, UniProt P50549 1-477)
Sequence of ETV1 (P50549 whole entry): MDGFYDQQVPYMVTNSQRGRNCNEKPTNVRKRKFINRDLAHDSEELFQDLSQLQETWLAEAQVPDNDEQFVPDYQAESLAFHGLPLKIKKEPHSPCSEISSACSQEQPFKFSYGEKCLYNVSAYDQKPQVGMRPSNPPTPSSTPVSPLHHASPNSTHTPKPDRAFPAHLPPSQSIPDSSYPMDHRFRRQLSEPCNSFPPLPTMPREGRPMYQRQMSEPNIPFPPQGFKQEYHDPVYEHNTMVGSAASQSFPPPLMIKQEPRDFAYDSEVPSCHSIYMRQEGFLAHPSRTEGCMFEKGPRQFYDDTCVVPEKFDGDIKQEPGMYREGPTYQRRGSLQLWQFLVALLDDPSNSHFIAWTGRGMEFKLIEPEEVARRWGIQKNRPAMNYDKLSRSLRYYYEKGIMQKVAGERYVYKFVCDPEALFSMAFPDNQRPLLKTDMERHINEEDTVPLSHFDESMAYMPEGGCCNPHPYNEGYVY
Outline: as §1

ERF = biological target: T6, ERF (Homo sapiens, UniProt P50548 1-548)
T6 sequence: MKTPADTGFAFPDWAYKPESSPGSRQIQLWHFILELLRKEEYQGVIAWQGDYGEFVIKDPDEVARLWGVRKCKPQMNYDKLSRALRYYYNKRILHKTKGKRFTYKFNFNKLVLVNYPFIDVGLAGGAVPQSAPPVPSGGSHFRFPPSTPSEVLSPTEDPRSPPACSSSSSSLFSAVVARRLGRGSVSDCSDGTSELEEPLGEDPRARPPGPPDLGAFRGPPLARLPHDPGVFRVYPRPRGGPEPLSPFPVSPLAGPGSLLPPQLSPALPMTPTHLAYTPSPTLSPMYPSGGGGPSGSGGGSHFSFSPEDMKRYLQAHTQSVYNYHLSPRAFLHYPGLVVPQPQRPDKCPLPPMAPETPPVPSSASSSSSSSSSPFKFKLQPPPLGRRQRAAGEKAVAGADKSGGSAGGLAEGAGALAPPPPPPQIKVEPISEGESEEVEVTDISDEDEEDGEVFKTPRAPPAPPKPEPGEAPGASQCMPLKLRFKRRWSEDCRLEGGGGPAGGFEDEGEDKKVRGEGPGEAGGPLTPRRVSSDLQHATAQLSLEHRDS
Outline: as §1

ETV3L = biological target: T7, ETV3L (Homo sapiens, UniProt Q6ZN32 1-361)
T7 sequence: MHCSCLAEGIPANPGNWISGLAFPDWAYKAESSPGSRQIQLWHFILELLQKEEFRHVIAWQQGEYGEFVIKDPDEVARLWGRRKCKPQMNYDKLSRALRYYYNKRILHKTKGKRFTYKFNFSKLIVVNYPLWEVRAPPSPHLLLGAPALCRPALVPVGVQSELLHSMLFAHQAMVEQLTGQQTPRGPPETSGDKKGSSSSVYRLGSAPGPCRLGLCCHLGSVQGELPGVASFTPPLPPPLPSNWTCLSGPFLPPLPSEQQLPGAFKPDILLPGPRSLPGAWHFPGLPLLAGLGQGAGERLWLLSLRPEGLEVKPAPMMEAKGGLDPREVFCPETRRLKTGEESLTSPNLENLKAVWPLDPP
Outline: as §1

ETS2 = biological target: T8, ETS2 (Homo sapiens, UniProt P15036 1-469)
T8 sequence: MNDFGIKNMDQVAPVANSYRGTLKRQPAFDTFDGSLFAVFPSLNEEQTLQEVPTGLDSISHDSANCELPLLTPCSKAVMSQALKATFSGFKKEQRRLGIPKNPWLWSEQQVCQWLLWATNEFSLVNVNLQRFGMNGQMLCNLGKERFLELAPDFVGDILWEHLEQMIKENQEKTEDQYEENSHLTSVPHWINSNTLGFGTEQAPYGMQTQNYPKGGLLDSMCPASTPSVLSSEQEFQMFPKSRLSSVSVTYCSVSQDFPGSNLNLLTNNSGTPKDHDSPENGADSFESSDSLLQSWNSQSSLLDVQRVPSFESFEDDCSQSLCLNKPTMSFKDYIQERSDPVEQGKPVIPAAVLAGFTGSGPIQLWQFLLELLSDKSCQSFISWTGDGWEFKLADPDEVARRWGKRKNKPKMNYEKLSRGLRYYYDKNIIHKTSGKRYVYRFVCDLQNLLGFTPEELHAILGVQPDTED
Outline: as §1

SPDEF = biological target: T9, SPDEF (Homo sapiens, UniProt O95238 1-335)
T9 sequence: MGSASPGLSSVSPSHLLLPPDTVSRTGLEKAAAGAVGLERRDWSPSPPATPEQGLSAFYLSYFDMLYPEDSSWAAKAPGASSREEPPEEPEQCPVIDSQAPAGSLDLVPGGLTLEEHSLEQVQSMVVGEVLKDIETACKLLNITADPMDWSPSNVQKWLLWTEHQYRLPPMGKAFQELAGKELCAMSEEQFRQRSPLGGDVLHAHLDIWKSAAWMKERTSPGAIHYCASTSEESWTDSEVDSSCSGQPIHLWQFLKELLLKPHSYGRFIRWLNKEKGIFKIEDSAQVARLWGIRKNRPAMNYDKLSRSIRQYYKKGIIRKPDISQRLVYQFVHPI
Outline: as §1

ETV7 = biological target: T10, ETV7 (Homo sapiens, UniProt Q9Y603 1-341)
T10 sequence: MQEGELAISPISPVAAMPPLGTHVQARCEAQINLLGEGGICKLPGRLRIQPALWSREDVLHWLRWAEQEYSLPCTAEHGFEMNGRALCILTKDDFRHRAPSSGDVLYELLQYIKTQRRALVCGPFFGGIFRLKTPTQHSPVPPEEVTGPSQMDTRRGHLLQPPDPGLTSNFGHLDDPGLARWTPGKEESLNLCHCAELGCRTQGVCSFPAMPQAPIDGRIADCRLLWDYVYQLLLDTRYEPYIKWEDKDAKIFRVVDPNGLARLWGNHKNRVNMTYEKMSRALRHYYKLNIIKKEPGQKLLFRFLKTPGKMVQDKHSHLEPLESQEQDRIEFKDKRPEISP
Outline: as §1

ELF5 = biological target: T11, ELF5 (Homo sapiens, UniProt Q9UKW6-2 1-255)
T11 sequence: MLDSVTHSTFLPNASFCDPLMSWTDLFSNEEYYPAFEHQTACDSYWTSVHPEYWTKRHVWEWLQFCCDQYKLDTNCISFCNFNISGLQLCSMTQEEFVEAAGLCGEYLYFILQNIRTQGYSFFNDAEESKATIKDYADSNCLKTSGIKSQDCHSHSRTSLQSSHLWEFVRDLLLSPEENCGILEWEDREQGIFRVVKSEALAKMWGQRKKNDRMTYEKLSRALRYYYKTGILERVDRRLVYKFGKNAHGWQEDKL
Outline: as §1

ETV3 = biological target: T12, ETV3 (Homo sapiens, UniProt P41162-2 1-143)
T12 sequence: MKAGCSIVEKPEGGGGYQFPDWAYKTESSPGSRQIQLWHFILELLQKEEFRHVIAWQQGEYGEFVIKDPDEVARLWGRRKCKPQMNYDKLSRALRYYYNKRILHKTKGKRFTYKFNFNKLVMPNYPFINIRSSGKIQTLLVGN
Outline: as §1

ETV6 = ETV6 (Homo sapiens, UniProt P41212 1-452)
Sequence of ETV6 (P41212 whole entry): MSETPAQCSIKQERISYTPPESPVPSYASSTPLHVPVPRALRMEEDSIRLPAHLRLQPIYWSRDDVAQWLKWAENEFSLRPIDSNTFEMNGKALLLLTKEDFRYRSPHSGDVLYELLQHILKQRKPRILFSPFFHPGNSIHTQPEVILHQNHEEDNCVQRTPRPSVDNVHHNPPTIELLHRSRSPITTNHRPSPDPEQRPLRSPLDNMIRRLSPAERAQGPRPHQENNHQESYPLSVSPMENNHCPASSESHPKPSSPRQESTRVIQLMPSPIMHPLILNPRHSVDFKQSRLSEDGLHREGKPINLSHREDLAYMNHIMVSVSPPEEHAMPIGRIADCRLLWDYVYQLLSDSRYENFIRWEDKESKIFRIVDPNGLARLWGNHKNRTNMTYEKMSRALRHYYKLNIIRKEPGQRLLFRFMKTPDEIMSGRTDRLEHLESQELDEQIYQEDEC
Outline: as §1

In the case of CAAACC, the binding signal (FEV) is reported as 1.18 fold enrichment (6-mer frequency, TF over GST control), the binding signal (ETV5) is reported as 1.05 fold enrichment (6-mer frequency, TF over GST control) and the binding signal (SPIC) is reported as 1.06 fold enrichment (6-mer frequency, TF over GST control). For the same sequence, the binding signal (ELF4) was 1.2 fold enrichment (6-mer frequency, TF over GST control), the binding signal (ELK4) was 1.05 fold enrichment (6-mer frequency, TF over GST control) and the binding signal (ETV2) was 1.12 fold enrichment (6-mer frequency, TF over GST control). For the same sequence, the binding signal (ELF3) was 1.15 fold enrichment (6-mer frequency, TF over GST control), the binding signal (ETV1) was 1.18 fold enrichment (6-mer frequency, TF over GST control) and the binding signal (ERF) was 1.06 fold enrichment (6-mer frequency, TF over GST control). The binding signal (ETV3L) was 1.18 fold enrichment (6-mer frequency, TF over GST control), the binding signal (ETS2) was 1.09 fold enrichment (6-mer frequency, TF over GST control) and the binding signal (SPDEF) was 1.11 fold enrichment (6-mer frequency, TF over GST control). For the same sequence, the binding signal (ETV7) was 1.02 fold enrichment (6-mer frequency, TF over GST control), the binding signal (ELF5) was 1.02 fold enrichment (6-mer frequency, TF over GST control) and the binding signal (ETV3) was 1.11 fold enrichment (6-mer frequency, TF over GST control). For the same sequence, the binding signal (ETV6) was 1.1 fold enrichment (6-mer frequency, TF over GST control).
